According to PubChem BioAssay (NCI):
The panel holds about 83,000 compounds, 20% with a hit somewhere; the sample as a whole holds those more often.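 The test compound was applied at a single concentration to cells in 96-well plates for 48 hours, and percent growth was recorded.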 Values without a mark were called inactive. Activity calls are given as the source filed them. The calls were made as follows: active = growth percent below 10; inactive = the rest.

system: T-47D breast; experiment: NCI-60 one-dose screen, 48 h (100 = growth as untreated, 0 = no growth, -100 = all killed); conditions: 10 µM unless noted

SMILES	growth
Cc1ccc(CCC(=O)Nc2ncc(Cc3cc(Cl)ccc3Cl)s2)o1	54.3%
c1ccc2c(c1)nc(CN1CCOCC1)n1cc(N3CCCC3)nc21	95.6%
COc1ccc(-c2c(N)n[nH]c2-c2ccc(Cl)cc2O)cc1OC	91.2%
COc1cc2nc(Cl)nc(Nc3ccc(S(=O)(=O)Nc4nccs4)cc3)c2cc1OC	94.3%
CS(=O)c1cccc(-c2ccc3nc(N)n(-c4ccc(C(F)(F)F)cc4)c(=O)c3c2)c1 (stereo not drawn)	77.1%
NCCCNc1nc2ccccc2c2c(=O)c3cccc(Cl)c3sc12	35.3%
CCCCCCCCCCCCCCCCCC1=NCCN1CCOC1=C(Cl)C(=O)c2ccccc2C1=O	12.6%
Cc1ccc(Nc2ccc(Nc3ccc(C)cc3)c3c2C(=O)c2cccc(O)c2C3=O)cc1	104%
O=Cc1c[nH]c2ccc(-c3csc4ccccc34)cc12	70.7%
COc1ccc2[nH]c(O)c(/C=c3/cc4c(c(-c5cc(OC)c(OC)c(OC)c5)n3)=Nc3ccccc3-4)c2c1	78.7%
NC(=N\N=C/c1cccc([N+](=O)[O-])c1)/C(N)=N\N=C/c1cccc([N+](=O)[O-])c1	4.8% (active)
NS(=O)(=O)c1cnccc1Sc1ccncc1S(N)(=O)=O	57%
COc1ccc(CN2C(=O)C(Cl)=C(Nc3cccc(C(F)(F)F)c3)C2=O)cc1	60.8%
O=C(/C=C/c1ccco1)c1ccc(Nc2nc(Nc3ccc(F)cc3)nc(Nc3ccc(Cl)cc3)n2)cc1	46.6%
CCC1(C2CCCC2)NC(=O)NC1=O (stereo not drawn)	93.4%
COc1cc2c(cc1-c1c(C)noc1C)ncc1nc(C3CCC(F)(F)CC3)n(C3CCC(OC(F)F)CC3)c12 (stereo not drawn)	22.5%
O=C1Nc2ccc(F)cc2C12Nc1cc(Cl)ccc1S2 (stereo not drawn)	40%
COc1cccc(-c2nn(-c3ccccc3)cc2-c2ccnc(NCCNC(=O)Nc3ccc(Cl)c(Cl)c3)c2)c1	12.6%
O=C(Nc1ccccc1Cl)Oc1ccc(-c2ccccc2)cc1	106%

SMILES	growth
O=c1c2c3c(sc2n2c(-c4cn(-c5ccccc5)nc4-c4ccc(Cl)cc4)nnc2n1Cc1ccccc1)CCCC3	81.8%
CCOC(=O)c1c2ncccc2n2c(=O)n(-c3ccccc3C)nnc12	89.9%
C=C1C(=O)O[C@H]2[C@H]1CC/C(COC(=O)C(=O)c1c[nH]c3ccccc13)=C\CC[C@@]1(C)O[C@@H]21	-56.8% (active)
CCCCOc1nc2ccccc2cc1C1CNC(=O)c2ccccc2N1 (stereo not drawn)	20.9%
CCCCCCCC/C=C\CCCCCCCCOc1ccccc1CC(=O)NCC[N+](C)(C)C	94.4%
O=C1NC(=Nc2ccc(Cl)cc2)S/C1=C\c1cn(-c2ccccc2)nc1-c1ccccc1	47.4%
CC(C)(C)CC(C)(C)Nc1c(-c2ccncc2)nc2cnccn12	86.1%
Fc1ccc(CNc2c3ccccc3nc3ccccc23)cc1F	47.9%
Cc1cc(NCc2cc(Nc3ccnc4cc(Cl)ccc34)ccc2F)nc(N2CCN(c3ccccc3)CC2)n1	24.5%
COc1ccc2c(c1)O/C(=C\c1cccc(OCC(=O)Nc3nc4ccccc4s3)c1)C2=O	62.1%
CC(CN1CCCCC1)C(=O)c1ccccc1 (stereo not drawn)	99.2%
CCN(CC)CCCNc1ccc(Nc2ccc(OC)cc2)cc1	118%
C=C1C(=O)O[C@H]2[C@H]1CC/C(CNC(=O)/C=C/c1ccc(Cl)cc1Cl)=C\CC[C@@]1(C)O[C@@H]21	-61.2% (active)
COc1cc(/C=C/C(=O)c2ccc(Nc3nc(Nc4ccc(F)cc4)nc(Nc4ccc(Cl)cc4)n3)cc2)cc(OC)c1OC	61.9%
O=C1Nc2ccccc2/C1=C/c1cn(C(=O)c2c(Cl)cccc2Cl)c2ccccc12	47.7%
O=C(c1ccccc1)c1c(/C=C/c2ccc(Cl)cc2)nc2ccccc2c1/C=C/c1cccs1	94.6%
CCCc1cc2c(=O)c(C(=O)OC)c[nH]c2cc1N(CC)CC	94.4%
Clc1ccc(-c2c3ccc(=[N+]4CCCCC4)cc-3oc3cc(N4CCCCC4)ccc23)cc1	-75.3% (active)
Cc1ccccc1NC(=O)N/C(N)=N/c1nc(-c2cccc([N+](=O)[O-])c2)cs1	35.7%
